Laboratory results taken from the supplement of paper PMC12632987.

T1: FBXL12, Q9NXK8
T1 chain: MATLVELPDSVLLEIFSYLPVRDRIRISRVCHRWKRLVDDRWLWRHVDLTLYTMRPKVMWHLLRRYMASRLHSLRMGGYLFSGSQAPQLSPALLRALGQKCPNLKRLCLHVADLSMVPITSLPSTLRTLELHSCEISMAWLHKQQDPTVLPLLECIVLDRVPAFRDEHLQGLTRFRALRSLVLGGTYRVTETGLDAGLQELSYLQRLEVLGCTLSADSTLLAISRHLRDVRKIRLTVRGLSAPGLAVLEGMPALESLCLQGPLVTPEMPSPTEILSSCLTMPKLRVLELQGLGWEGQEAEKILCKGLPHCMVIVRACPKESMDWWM

B1: FBXL12_hotspot_186_30 (protein)
chain: MDLEVRVGLGEDLETTKSTLDYAVALAEALAARGLTASLVSLARSVRESAIEVLKKTKDEEIYEAILEALKRMAEIVKDNPEALAIVEEAIKEVEKLKKE
B2: FBXL12_hotspot_186_27 (protein)
chain: QQLEFRVVTRLDPEITRSTLDTAIGLVESLLERGLIEQAKSAAEAILEEIERTLAESDDPEIHAILAESLRRLAEVLSRDPRLAPLLERARELLARIEAR
B3: FBXL12_hotspot_186_25 (protein)
chain: QRIEVRVSFSEDLEQARAGLELAIGLLEALLARGLIESAASLARSTVRAARELAARTDDEEVKRLLAEGLERIAEILRKHPELAEELEEVERAAREIRER
B4: FBXL12_hotspot_186_35 (protein)
chain: MKLRISFAPTDSPEQIRAGVDIAVAIVAGLAAAGRLEDFVEAVRSLLESLQANRARIQRPEHHAVFDAAIERLAALAAEVAAAHPDNAEVAAALARLKAA
B5: FBXL12_hotspot_186_31 (protein)
chain: KDLQVRVRLGLDLETTRSTLRYAVALAEALKARGLTASLRSLARSLRESAIEVLKKTKDEEIYEAILEALEELAKVVADDPEALAIVKEAIEEVERLKEE
B6: FBXL12_hotspot_186_26 (protein)
chain: MDLQIRVTLSPDLETARSGLEYAVGLLESLVERGLLESARSLVRSLIEAARKLVKETKDPEVRAAVIEALRRVAEILAKRPELEESRRLVEEAIKELEEE
B7: FBXL12_hotspot_186_32 (protein)
chain: MELRVSLSASMSVEQMRANAEIAVAIVEGLAERGLWEDLDAAARSLAASLRAAVERLQRPEAAAVAAEALERLAEIVARALEEHPENERLAATLAEIRAA
B8: FBXL12_hotspot_141_11 (protein)
chain: KGLLIVIMTSSIPEEKREEIKKHAEEAAKKAGIELIFEVAENEEEAEKIKEELLKEAEEKGYDVIGVLTVTDPNMDVERVKAYVEALVEWIKAKLEQLKA
B9: FBXL12_hotspot_147_12 (protein)
chain: REMTVVVQLGSSAESTAAYAAEVVLGLAQAGVDRIRVVVRTRDHEQALLAARELARADARAPASVTIELTFEGLTPEQVAEALAVYAETLAAERARLAAA
B10: FBXL12_hotspot_16_19 (protein)
chain: KDIILSVGVEEAERVEPSLELALEIVKGLKEAGVDRINVVIYAETEEAYKKIEELKDTILKEIEEAVKEAGGKLSVHKTKEAAEKEIERILEEIDKREEE
B11: FBXL12_hotspot_16_17 (protein)
chain: RDIVVVVGLLTAERVRSTLERAAEIVEGLRAAGVDRINVVIYAETEEAWAELERLEPTIVARIRAAVAAAGGELHIHRTREEAEKTREEILAEIDEEEEA
B12: FBXL12_hotspot_186_40 (protein)
chain: MELRVRFSPDMSVAQRRAGADIAVAILEGLAERGEIEELVEAARSLLDSLEAARARIQDPEFAAVAAAALARIAAILEEAAKRYPENEEIKEALARVKAA
B13: FBXL12_hotspot_186_39 (protein)
chain: MELRVRFSEDMSVEQMRAGLDIAVAILEGLAERGRIEDLVAAARSLLDSLEAGRARIKDPAFDEVVDDALRRIAAILERAAERYPDNEELRAALERVRAA
B14: FBXL12_hotspot_186_38 (protein)
chain: MELRIRFSPTMSVEQMRAGAQIAVDILRELARRGRWEDLVEAARSLLESLRAARARIRDPEFAEVAAEALERVAAILEEAAKRHPDDEAIHAALEEVKAA
B15: FBXL12_hotspot_186_33 (protein)
chain: MELRVSLSADMTPEQMRANAEIAVAIVAGLAERGRVEDLVAAARSLAASLRAAVARLQRPEVAAIAAEALARLAEIVAAAAARHPDNEDLRAALAELRAA
B16: FBXL12_hotspot_147_13 (protein)
chain: REVTVVVQLGAQAESTARYAAELVVGLGEAGVGRIRVVVRSARLEDALLAARELARAVARLPESVEVEVTFEGLSPEDVARARAVYEATLAAERAAQAAA
B17: FBXL12_hotspot_186_28 (protein)
chain: SDLEVRVTLGEDLETTKSTLDYAVALAEALKARGLTGSLRSLARSFRESAIARLKKSDDPEIYDAILEAAEKLREVVADDPEAKAIIDEAIAEIKAIKAE
B18: FBXL12_hotspot_186_29 (protein)
chain: SDLQVRVRLGDDLETTRSTLEYAVALAAALKARGLTASLRSLARSVRESAIARLRASDDPEIYEAIRAALEALAAVVADDPEARAIVEEALAEVERLRAE
B19: FBXL12_hotspot_16_24 (protein)
chain: PVRILVIRQASTQRTPEGVAYQREAAVAAARAGMDAVILVGLAEREEDVPEMEALVADFEAAVRAANPDIIVEGAVARTEEEAEALKAALLARVEARLAA
B20: FBXL12_hotspot_162_16 (protein)
chain: MKRLLILSFVIKATESPEEAKKRLKQFEEYALEMIEEALKNPEFKVVVVLASDGSPEDLEWVKEAAKRIKEKFPEVEVEVFETGEAAEKRIEELEEEAER
B21: FBXL12_hotspot_186_41 (protein)
chain: MEVRVSVPADAPLEVVRSTMKYAVELAKELKERGELEALASLGKSLVKLRKELKKAGAPEEKLKAVDEAIKEVAKILEEALKEHPDNEELKKALEELKKA
B22: FBXL12_hotspot_147_15 (protein)
chain: MEVTIRVVLGPGSESTVETAIALAAGLHEAGVEKIRIEVEAEDPEEALRAAERLAVEVGRKADVDEILAYDSRTGELLKRLDREEIKEIREEAERREREA
B23: FBXL12_hotspot_16_23 (protein)
chain: KIMVVRVRGRTPEELRPTLDRAVEIAIGLMKAGVDAIIFVAVVERAEDLPAVEALVAERRAALEAAAKEHGSKLEVVVGVAADEEAVEARVKALEEELEA
B24: FBXL12_hotspot_16_20 (protein)
chain: KIMIIRVVAGTEEEARSSVETAKKIAIGLMEAGVDAIILEAIAEKEELLPFLKELVEEKEKELREAAKKYGAKLRILVGTLDDLEELRAQAEAIAAELEA
B25: FBXL12_hotspot_141_10 (protein)
chain: RGLVIVIATAAVPEEVRAAVRAAAREAAAAAGVALRFEEAEDEEAAEELRERLLAEAEEEGYDAVGVLVLTSPEMSAERAIAYVRALVAFVAARVARLEA
B26: FBXL12_hotspot_186_36 (protein)
chain: MELRVRFGPDDSVEQMRAGVDIAVAIVEGLAEAGRLEDFVEAARSLLDSLEANAARIKDPAHRAVFAEAVARLLEIAERVAKAYPENEDIKEVAERLKAA
B27: FBXL12_hotspot_147_14 (protein)
chain: MKVTIRVVLEEGSETTVEMAIELAKGLHEAGVEEIRVEVEARDPEVALAAAERLAVEIGRGADVAEIRAFDRETGELLRRLDREEIRRIRAAAEEAEAAA
B28: FBXL12_hotspot_186_34 (protein)
chain: MELKITLSEDMSVEQMEAGLKLAVEILQGLRDRELLDDLVAAARSLLKSLKENVARIKKPEFKEVAKKALEEVAKIVKEAAERFPEVEELKEVAKELEEA
B29: FBXL12_hotspot_186_37 (protein)
chain: MLLRVSFSPDDSPAQIQAGVDIAVAIVEGLAERGRLEDFVEAARSLLESLRANAARIKRPEAQAVFDAAVARLAEIAEEVAERYPENEEIKELLEELREA
B30: FBXL12_hotspot_16_22 (protein)
chain: KIMIIKVVAATPEAARGTIETATKIAKGLMEAGVDAVILQAVAEKEEILPFLKELVEEKEKELKEVAKKYGSKLEVFVGTAADLEELEKEVKEKEKELEA
B31: FBXL12_hotspot_16_18 (protein)
chain: REIIVVVGLLEAERVESTLTTARDIVAGLREAGVDRVDVVIYTETPEAAAKLAELRPTIVAAIEAEVAAAGGRLSVHDTREAAEATREAILAEIDEREAA
B32: FBXL12_hotspot_16_21 (protein)
chain: KIMIIKVVAPTEEAARSGIETATKIAKGLMEAGVDAIILLAVAEEEALLPFLEELVEKHKEELEEAAKKYGAKLKVIVGTRADLAALEAEAEAIAAELEA

Biological target: T1, FBXL12, Q9NXK8
Test: median log2 fold change of GCK-ALFA target abundance (FLAG IP / Myc IP barcode read proportion) (log2 ratio); each designed protein is fused to an ALFA-tag nanobody in HEK293 cells to bring the named protein to FLAG-tagged glucokinase (GCK); Myc marks an untargeted standard; higher = target protein stabilised (more abundant)
Settings: target protein: 3xFLAG-MCP-GCK-ALFA reporter; HEK293 landing pad (RPLP)
Description: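 LABEL-seq trans screen in HEK293 landing-pad cells. Each de novo designed 100-aa effector handle, binding the indicated effector (E3 ligase, DUB or autophagy protein), is fused to a constant NbALFA target handle and induced with 2 ug/mL doxycycline. A FLAG-MCP-GCK-ALFA target and a Myc-MCP standard reporter were transfected, and after 48 h circRNA barcodes were recovered by anti-FLAG and anti-Myc IP and sequenced. The value is the median across barcodes (at least 3 per design) of log2(FLAG/Myc read-proportion ratio), with the two transfection replicates pooled. Negative values mean degradation and positive values mean stabilisation of the target.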

In order of rising “median log2 fold change” value:
1. B9  -0.623
2. B18  -0.229
3. B32  -0.165
4. B24  -0.134
5. B5  -0.132
6. B10  -0.0797
7. B25  -0.0786
8. B16  -0.0622
9. B20  -0.0487
10. B14  -0.00819
11. B11  0.0399
12. B4  0.0482
13. B30  0.0857
14. B3  0.0938
15. B31  0.0965
16. B1  0.1
17. B2  0.108
18. B26  0.111
19. B27  0.119
20. B8  0.126
21. B7  0.127
22. B23  0.127
23. B15  0.143
24. B17  0.157
25. B12  0.165
26. B19  0.171
27. B29  0.172
28. B6  0.196
29. B13  0.222
30. B22  0.23
31. B28  0.294
32. B21  0.34
